# Source: PubChem BioAssay
# Calls of active or inactive are those of the source.
# What was measured:
# [1] = test system: PRMT1 (protein arginine N-methyltransferase 1); experiment: PRMT1 binders on small-molecule microarrays, primary screen, biochemical, small-molecule microarray, 635 nm fluorescence (AID 1088); settings: small-molecule microarray binding, higher = more signal;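 also: binding of Prmt1 protein to compounds spotted on small-molecule microarray slides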
# [2] = yeast growth modulation, basal conditions, primary screen, YJM789 clinical isolate, OD600, 24 h (AID 1089);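 also: growth of clinical yeast isolate S. cerevisiae YJM 789 seeded 1000 cells per well; test concentration not given here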; settings: S. cerevisiae YJM789 growth, higher = more signal, called active from +8 up or from −8 down
# [3] = fission yeast growth modulation, primary screen, strain 972, OD600, 24 h, no modulator (AID 1090);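 also: basal condition with compound alone and no growth modifier present; test concentration not given here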; settings: S. pombe 972 growth, higher = more signal, called active from +8 up or from −8 down
# [4] = S. cerevisiae growth modulation with rapamycin, primary screen, strain BY4716, OD600, 96 h (AID 1091); settings: higher = more signal, called active from +8 up or from −8 down; also: test concentration not given here
# [5] = target: Torsin-1A-interacting protein 2 (Homo sapiens) (UniProt Q8NFQ8); experiment: LULL1 binders on small-molecule microarray, primary screen, cell lysate, human LULL1 lysate, 635/667 nm fluorescence (AID 1092); settings: hLULL1 lysate binding, 635 nm fluorescence, higher = more signal;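 also: probe is lysate of COS7 cells overexpressing human LULL1; score merges per-feature 667 nm fluorescence with signal-to-noise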
# [6] = E. coli growth modulation, two-sided OD650, primary screen, E. coli filamentation project, strain DRC41, 24 h (AID 1093); settings: OD650, 24 h, higher = more signal, called active from +8 up or from −8 down;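 also: MC1000 strain lacking acrAB efflux and sulA so SOS filamentation is blocked; test concentration not given here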
# [7] = small-molecule microarray binders of probe aLefty2, primary screen, biochemical, biotinylated probe, 635/667 nm fluorescence (AID 1094); settings: higher = more signal;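 also: score merges spot fluorescence near 667 nm with spot signal-to-noise ratio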
# [8] = test system: Noggin (protein binding on small-molecule microarray); experiment: Noggin binders on small-molecule microarray, primary screen, biochemical, 635/667 nm fluorescence (AID 1095); settings: 635 nm fluorescence, higher = more signal;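 also: score merges 667 nm feature fluorescence with signal to noise over triplicate slides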
# [9] = target: Neurogenic locus notch homolog protein 3 (Homo sapiens) (UniProt Q9UM47); experiment: NOTCH3 binders on small-molecule microarray, primary screen, biochemical, 635/667 nm fluorescence (AID 1096); settings: NOTCH3 binding, 635 nm fluorescence, higher = more signal
# [10] = small-molecule microarray binders of probe aEGFR, primary screen, biochemical, biotinylated probe, 635/667 nm fluorescence (AID 1097); settings: higher = more signal;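 also: probe is a biotinylated anti-EGFR antibody binding compounds printed on slides; score combines fluorescence near 667 nm and signal to noise of each spot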
# [11] = test system: Plasmodium falciparum Sir2 (PF13_0152, Sir2A); experiment: pfSir2 binders on small-molecule microarrays, primary screen, biochemical, small-molecule microarray, 635 nm fluorescence (AID 1098); settings: small-molecule microarray binding, fluorescence 635 nm; higher = more signal;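 also: score merges spot fluorescence intensity with its signal-to-noise ratio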
# [12] = small-molecule microarray binders of probe aDKK1, primary screen, biochemical, biotinylated probe, 635/667 nm fluorescence (AID 1099); settings: higher = more signal;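 also: score merges 667nm spot fluorescence with signal to noise across triplicate slides; reference of the scale not given here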
# [13] = small-molecule microarray binders of probe aCHRDL2, primary screen, biochemical, biotinylated probe, 635/667 nm fluorescence (AID 1100); settings: higher = more signal
# [14] = splicing luciferase reporter signal modulators, primary screen, spliceosome inhibition project, cell-based, HEK293, splice +/- reporter (AID 1101); settings: luminescence, 24 h, higher = more signal, called active from +8 up or from −8 down;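 also: HEK293 cells carrying a splicing-competent luciferase reporter gene; test concentration not given here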
# [15] = target: Fibroblast growth factor 10 (Homo sapiens) (UniProt O15520); experiment: FGF10 binders on small-molecule microarrays, primary screen, biochemical, small-molecule microarray, 635 nm fluorescence (AID 1102); settings: FGF10 binding, fluorescence 635 nm, higher = more signal
# [16] = test system: glycogen synthase kinase-3 (GSK3A per assay name; protocol says GSK3B); experiment: GSK3 binders on small-molecule microarrays, primary screen, biochemical, small-molecule microarray, 635 nm fluorescence, GSK3A (AID 1103); settings: small-molecule microarray binding, fluorescence 635 nm; higher = more signal; also: the record names both GSK3A and GSK3B
# [17] = target: Epidermal growth factor receptor (Homo sapiens) (UniProt P00533); experiment: EGFR binders on small-molecule microarrays, primary screen, biochemical, small-molecule microarray, 635 nm fluorescence (AID 1104); settings: EGFR binding, higher = more signal;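 also: score merges 667 nm emission intensity with spot signal to noise over triplicate slides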
# [18] = target: Follistatin-related protein 3 (Homo sapiens) (UniProt O95633); experiment: FSTL3 binders on small-molecule microarrays, primary screen, biochemical, small-molecule microarray, 635 nm fluorescence (AID 1105); settings: FSTL3 binding, higher = more signal;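 also: score merges emission near 667 nm and signal to noise per printed spot across three slides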
# [19] = target: Dickkopf-related protein 1 (Homo sapiens) (UniProt O94907); experiment: DKK1 binders on small-molecule microarrays, primary screen, biochemical, small-molecule microarray, 635 nm fluorescence scan (AID 1106); settings: DKK1 binding, higher = more signal;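 also: score merges emission near 667 nm with signal to noise over three replicate slides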
# [20] = test system: Inhibin beta A chain (activin A); experiment: INHBA (activin A) binders on microarrays, primary screen, biochemical, small-molecule microarray, 635 nm fluorescence scan (AID 1107); settings: small-molecule microarray binding, higher = more signal;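 also: mouse activin A protein probed at 4.33 µg/mL on printed slides; score merges bound-protein fluorescence near 667 nm with spot signal-to-noise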
# Chain of Dickkopf-related protein 1 (Homo sapiens) (O94907 whole entry, looked up): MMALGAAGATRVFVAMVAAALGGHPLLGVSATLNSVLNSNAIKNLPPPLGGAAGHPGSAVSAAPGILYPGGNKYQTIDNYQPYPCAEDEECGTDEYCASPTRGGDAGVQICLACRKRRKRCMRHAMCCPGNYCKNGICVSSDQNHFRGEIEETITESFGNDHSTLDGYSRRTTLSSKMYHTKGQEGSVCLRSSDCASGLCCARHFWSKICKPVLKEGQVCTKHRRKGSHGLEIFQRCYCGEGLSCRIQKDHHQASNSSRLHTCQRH
# Chain of Fibroblast growth factor 10 (Homo sapiens) (O15520 whole entry, looked up): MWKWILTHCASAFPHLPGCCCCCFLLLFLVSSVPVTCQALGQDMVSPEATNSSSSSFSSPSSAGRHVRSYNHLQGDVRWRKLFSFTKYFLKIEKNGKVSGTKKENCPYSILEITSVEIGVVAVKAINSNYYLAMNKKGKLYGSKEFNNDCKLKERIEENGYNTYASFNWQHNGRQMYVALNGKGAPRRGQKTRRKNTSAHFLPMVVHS
# Chain of Follistatin-related protein 3 (Homo sapiens) (O95633 whole entry, looked up): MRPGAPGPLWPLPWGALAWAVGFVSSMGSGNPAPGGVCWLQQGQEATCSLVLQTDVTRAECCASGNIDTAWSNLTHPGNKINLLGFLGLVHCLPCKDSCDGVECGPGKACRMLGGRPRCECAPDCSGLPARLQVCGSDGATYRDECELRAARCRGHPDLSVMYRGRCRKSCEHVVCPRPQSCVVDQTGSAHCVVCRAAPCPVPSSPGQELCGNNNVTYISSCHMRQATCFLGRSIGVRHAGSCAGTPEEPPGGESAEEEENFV
# Chain of Neurogenic locus notch homolog protein 3 (Homo sapiens) (Q9UM47 whole entry, looked up): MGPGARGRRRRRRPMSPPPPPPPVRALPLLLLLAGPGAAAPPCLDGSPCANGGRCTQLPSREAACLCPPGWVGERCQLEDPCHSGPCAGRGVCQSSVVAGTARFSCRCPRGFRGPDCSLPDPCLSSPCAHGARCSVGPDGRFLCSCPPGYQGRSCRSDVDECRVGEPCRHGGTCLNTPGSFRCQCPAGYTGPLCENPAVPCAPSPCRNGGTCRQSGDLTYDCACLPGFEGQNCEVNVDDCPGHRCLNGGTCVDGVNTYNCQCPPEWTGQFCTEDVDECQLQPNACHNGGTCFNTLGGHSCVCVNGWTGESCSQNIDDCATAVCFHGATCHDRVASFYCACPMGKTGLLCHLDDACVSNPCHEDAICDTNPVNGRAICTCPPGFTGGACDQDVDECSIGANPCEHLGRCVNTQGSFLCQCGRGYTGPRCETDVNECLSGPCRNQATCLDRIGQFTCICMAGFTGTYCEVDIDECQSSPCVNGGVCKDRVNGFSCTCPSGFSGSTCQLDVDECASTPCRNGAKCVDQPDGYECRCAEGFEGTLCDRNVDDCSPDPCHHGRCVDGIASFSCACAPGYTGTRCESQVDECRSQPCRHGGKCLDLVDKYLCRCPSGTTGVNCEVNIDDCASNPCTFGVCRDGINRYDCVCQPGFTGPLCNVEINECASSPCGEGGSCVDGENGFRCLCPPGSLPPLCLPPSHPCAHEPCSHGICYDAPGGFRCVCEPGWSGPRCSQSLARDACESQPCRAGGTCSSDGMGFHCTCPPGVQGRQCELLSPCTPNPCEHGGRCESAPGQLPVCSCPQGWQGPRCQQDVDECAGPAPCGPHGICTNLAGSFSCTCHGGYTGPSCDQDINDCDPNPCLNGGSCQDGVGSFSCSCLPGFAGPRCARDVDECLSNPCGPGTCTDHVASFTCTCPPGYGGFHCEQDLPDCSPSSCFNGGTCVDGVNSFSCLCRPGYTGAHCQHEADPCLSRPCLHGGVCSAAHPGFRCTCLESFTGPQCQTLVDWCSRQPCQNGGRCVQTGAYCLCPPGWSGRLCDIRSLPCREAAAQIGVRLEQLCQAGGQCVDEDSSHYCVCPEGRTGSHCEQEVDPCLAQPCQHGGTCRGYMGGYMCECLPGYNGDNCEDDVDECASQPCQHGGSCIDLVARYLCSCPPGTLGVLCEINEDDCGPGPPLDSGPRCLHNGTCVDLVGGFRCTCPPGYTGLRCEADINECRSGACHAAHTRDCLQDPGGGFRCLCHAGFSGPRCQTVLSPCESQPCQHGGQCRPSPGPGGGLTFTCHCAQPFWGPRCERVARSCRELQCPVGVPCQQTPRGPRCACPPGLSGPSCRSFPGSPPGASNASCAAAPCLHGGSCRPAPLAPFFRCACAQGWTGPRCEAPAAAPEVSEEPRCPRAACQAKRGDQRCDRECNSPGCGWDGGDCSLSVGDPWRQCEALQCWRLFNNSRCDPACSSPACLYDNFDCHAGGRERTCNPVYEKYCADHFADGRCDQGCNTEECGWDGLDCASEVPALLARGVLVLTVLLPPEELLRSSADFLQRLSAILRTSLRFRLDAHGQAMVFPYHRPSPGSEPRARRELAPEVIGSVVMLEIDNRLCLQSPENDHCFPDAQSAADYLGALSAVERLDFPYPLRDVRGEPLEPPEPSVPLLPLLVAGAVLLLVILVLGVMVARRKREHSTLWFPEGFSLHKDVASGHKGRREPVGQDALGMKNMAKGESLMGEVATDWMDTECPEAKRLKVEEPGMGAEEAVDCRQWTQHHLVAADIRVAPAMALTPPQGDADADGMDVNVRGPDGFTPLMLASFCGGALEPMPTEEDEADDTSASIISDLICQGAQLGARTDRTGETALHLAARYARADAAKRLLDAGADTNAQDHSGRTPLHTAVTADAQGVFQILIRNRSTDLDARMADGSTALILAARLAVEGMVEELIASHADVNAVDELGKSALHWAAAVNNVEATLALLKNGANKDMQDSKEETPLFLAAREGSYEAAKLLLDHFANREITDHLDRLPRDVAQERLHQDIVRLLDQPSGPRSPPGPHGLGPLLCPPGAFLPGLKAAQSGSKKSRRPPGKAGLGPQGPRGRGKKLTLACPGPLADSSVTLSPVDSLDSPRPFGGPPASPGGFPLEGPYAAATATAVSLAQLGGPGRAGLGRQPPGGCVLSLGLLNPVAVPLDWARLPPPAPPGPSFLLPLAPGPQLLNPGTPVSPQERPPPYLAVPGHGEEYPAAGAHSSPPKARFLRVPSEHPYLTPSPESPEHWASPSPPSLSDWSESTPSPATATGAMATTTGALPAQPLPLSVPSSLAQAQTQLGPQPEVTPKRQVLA
# Chain of Epidermal growth factor receptor (Homo sapiens) (P00533 whole entry, looked up): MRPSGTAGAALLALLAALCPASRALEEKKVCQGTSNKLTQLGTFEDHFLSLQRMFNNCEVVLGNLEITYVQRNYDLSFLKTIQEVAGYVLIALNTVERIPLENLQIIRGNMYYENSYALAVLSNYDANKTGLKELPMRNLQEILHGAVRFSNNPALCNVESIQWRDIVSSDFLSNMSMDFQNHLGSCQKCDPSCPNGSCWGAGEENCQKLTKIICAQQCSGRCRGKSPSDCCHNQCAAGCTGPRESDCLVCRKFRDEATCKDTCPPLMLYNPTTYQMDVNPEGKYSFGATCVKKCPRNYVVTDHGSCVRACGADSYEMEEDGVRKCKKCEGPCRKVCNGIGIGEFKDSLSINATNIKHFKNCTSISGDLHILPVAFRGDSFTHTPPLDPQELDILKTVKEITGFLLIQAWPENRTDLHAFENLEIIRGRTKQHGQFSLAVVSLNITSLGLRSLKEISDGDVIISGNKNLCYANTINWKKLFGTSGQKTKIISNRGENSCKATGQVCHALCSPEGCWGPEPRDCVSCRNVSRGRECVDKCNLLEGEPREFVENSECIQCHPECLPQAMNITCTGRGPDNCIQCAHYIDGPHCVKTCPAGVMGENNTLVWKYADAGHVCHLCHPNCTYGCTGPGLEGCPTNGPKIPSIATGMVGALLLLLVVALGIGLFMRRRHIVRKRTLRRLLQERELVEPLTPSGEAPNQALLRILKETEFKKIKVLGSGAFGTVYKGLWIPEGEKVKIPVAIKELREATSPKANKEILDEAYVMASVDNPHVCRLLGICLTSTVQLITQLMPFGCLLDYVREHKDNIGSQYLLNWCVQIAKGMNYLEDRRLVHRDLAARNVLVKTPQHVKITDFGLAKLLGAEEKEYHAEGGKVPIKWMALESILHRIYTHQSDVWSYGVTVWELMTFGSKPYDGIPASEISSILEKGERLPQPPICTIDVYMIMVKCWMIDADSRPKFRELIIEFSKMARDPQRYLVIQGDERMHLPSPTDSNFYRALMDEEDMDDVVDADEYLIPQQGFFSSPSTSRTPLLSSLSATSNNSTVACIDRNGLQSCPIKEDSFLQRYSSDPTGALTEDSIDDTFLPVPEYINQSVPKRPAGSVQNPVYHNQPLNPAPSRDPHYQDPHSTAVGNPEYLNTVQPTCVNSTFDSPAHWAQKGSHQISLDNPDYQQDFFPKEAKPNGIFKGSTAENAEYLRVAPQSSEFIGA
# Chain of Torsin-1A-interacting protein 2 (Homo sapiens) (Q8NFQ8 whole entry, looked up): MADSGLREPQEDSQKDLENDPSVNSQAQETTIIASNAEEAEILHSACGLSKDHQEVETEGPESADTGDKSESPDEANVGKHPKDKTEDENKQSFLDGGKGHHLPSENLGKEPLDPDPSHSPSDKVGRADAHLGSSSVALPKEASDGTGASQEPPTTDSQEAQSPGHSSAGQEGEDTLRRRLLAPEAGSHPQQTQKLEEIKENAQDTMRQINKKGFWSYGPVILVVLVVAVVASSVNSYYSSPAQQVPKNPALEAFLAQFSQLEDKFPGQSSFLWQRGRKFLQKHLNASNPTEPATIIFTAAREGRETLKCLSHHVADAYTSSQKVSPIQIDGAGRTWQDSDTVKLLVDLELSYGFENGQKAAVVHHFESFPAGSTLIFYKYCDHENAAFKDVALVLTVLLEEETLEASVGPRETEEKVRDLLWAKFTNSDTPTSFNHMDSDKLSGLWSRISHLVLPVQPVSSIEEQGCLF
structure (smiles),measurement,setting,value
CO[C@@H]1COC(=O)[C@@H]2CCCN2C(=O)[C@@H](C)COC(=O)CC=C[C@H]1C,composite z-score,[1],1.41
same,z-score,[2],-0.414 (inactive)
same,z-score,[3],0.0992 (inactive)
same,z-score,[4],-1.14 (inactive)
same,composite z-score,[5],0.882
same,z-score,[6],-0.152 (inactive)
same,composite z-score,[7],-0.0438
same,composite z-score,[8],1.18
same,composite z-score,[9],0.943
same,composite z-score,[10],-0.0788
same,composite z-score,[11],0.13
same,composite z-score,[12],-0.552
same,composite z-score,[13],-0.522
same,z-score,[14],-0.203 (inactive)
same,composite z-score,[15],0.959
same,composite z-score,[16],1.28
same,composite z-score,[17],0.598
same,composite z-score,[18],0.993
same,composite z-score,[19],1.12
same,composite z-score,[20],-0.282
CCOC(=O)CCN1C(=O)[C@H]2[C@H]3[C@H](O)[C@H](O)CC(=NOCC(C)C)[C@H]3CC[C@H]2C1=O,composite z-score,[1],-0.309
same,z-score,[2],0.199 (inactive)
same,z-score,[3],0.307 (inactive)
same,z-score,[4],0.0797 (inactive)
same,composite z-score,[5],0.22
same,z-score,[6],0.251 (inactive)
same,composite z-score,[7],0.096
same,composite z-score,[8],0.109
same,composite z-score,[9],-0.0186
same,composite z-score,[10],-0.15
same,composite z-score,[11],-0.108
same,composite z-score,[12],0.16
same,composite z-score,[13],0.782
same,z-score,[14],0.108 (inactive)
same,composite z-score,[15],-0.147
same,composite z-score,[16],-0.239
same,composite z-score,[17],0.214
same,composite z-score,[18],-0.276
same,composite z-score,[19],-0.0273
same,composite z-score,[20],0.617
O=C1[C@H]2[C@H]3[C@H](O)[C@H](O)CC(=NOCc4ccccc4)[C@@H]3CC[C@H]2C(=O)N1c1ccc(F)cc1F,composite z-score,[1],-0.755
same,z-score,[2],-1.94 (inactive)
same,z-score,[3],-0.469 (inactive)
same,z-score,[4],-0.996 (inactive)
same,composite z-score,[5],0.324
same,z-score,[6],-0.778 (inactive)
same,composite z-score,[7],-0.205
same,composite z-score,[8],0.358
same,composite z-score,[9],-0.283
same,composite z-score,[10],-0.125
same,composite z-score,[11],0.0102
same,composite z-score,[12],-0.376
same,composite z-score,[13],-0.554
same,z-score,[14],-1.29 (inactive)
same,composite z-score,[15],0.224
same,composite z-score,[16],-0.0906
same,composite z-score,[17],0.208
same,composite z-score,[18],0.286
same,composite z-score,[19],0.347
same,composite z-score,[20],-0.178
COc1cc(O)c(C(=O)C=Cc2ccc3c(c2)OCO3)c(OC)c1,composite z-score,[1],-0.825
same,z-score,[2],1.11 (inactive)
same,z-score,[3],0.561 (inactive)
same,z-score,[4],2.26 (inactive)
same,composite z-score,[5],-0.862
same,z-score,[6],0.75 (inactive)
same,composite z-score,[7],-0.127
same,composite z-score,[8],0.257
same,composite z-score,[9],0.124
same,composite z-score,[10],-0.113
same,composite z-score,[11],0.188
same,composite z-score,[12],-0.323
same,composite z-score,[13],-0.379
same,z-score,[14],-0.00405 (inactive)
same,composite z-score,[15],0.772
same,composite z-score,[16],-0.729
same,composite z-score,[17],-0.229
same,composite z-score,[18],-0.0642
same,composite z-score,[19],0.115
same,composite z-score,[20],0.551
CCOC(=O)C1=NO[C@@]2(C=C(Br)C3(OCCCO3)[C@H]3O[C@H]32)C1,composite z-score,[1],-0.481
same,z-score,[2],0.74 (inactive)
same,z-score,[3],0.664 (inactive)
same,z-score,[4],-0.291 (inactive)
same,composite z-score,[5],0.0603
same,z-score,[6],0.292 (inactive)
same,composite z-score,[7],0.105
same,composite z-score,[8],1.42
same,composite z-score,[9],0.91
same,composite z-score,[10],-0.004
same,composite z-score,[11],0.984
same,composite z-score,[12],-0.042
same,composite z-score,[13],0.521
same,z-score,[14],0.0671 (inactive)
same,composite z-score,[15],1.07
same,composite z-score,[16],0.827
same,composite z-score,[17],1.13
same,composite z-score,[18],0.842
same,composite z-score,[19],1.66
same,composite z-score,[20],1.59
CC(C)CCN1CCc2nc(COc3ccccc3)c3c(c2C1)CO[C@@H](C)C3,composite z-score,[1],0.0135
same,z-score,[2],0.377 (inactive)
same,z-score,[3],-0.438 (inactive)
same,z-score,[4],-0.531 (inactive)
same,composite z-score,[5],1.25
same,z-score,[6],1.17 (inactive)
same,composite z-score,[7],0.111
same,composite z-score,[8],-0.0126
same,composite z-score,[9],-0.149
same,composite z-score,[10],-0.123
same,composite z-score,[11],0.605
same,composite z-score,[12],0.179
same,composite z-score,[13],0.844
same,z-score,[14],0.893 (inactive)
same,composite z-score,[15],-0.185
same,composite z-score,[16],-0.113
same,composite z-score,[17],-0.0715
same,composite z-score,[18],-0.204
same,composite z-score,[19],-0.471
same,composite z-score,[20],0.71
C[C@@H](c1ccccc1)N1C(=O)[C@H]2[C@H]3[C@H](O)[C@H](O)CC(=NO[C@@H]4O[C@H](CO)[C@@H](O)[C@H](O)[C@H]4O)[C@H]3CC[C@H]2C1=O,composite z-score,[1],-0.997
same,z-score,[2],-0.264 (inactive)
same,z-score,[3],1.06 (inactive)
same,z-score,[4],0.749 (inactive)
same,composite z-score,[5],0.288
same,z-score,[6],0.466 (inactive)
same,composite z-score,[7],-0.0928
same,composite z-score,[8],0.587
same,composite z-score,[9],0.675
same,composite z-score,[10],-0.0223
same,composite z-score,[11],0.249
same,composite z-score,[12],-0.155
same,composite z-score,[13],-0.546
same,z-score,[14],0.0641 (inactive)
same,composite z-score,[15],0.559
same,composite z-score,[16],0.783
same,composite z-score,[17],0.425
same,composite z-score,[18],1.03
same,composite z-score,[19],0.44
same,composite z-score,[20],0.0882
CCOC(=O)[C@H](Cc1ccccc1)NC(=O)CCC1CC(OC(=O)NCCc2ccc(F)cc2)CC2(CCCC(COC(=O)NCCc3ccccc3OC)O2)O1 (stereo not given in full),composite z-score,[1],1.4
same,z-score,[2],-0.053 (inactive)
same,z-score,[3],0.932 (inactive)
same,z-score,[4],0.785 (inactive)
same,composite z-score,[5],2.18
same,z-score,[6],-0.715 (inactive)
same,composite z-score,[7],-0.157
same,composite z-score,[8],0.955
same,composite z-score,[9],1.13
same,composite z-score,[10],0.0846
same,composite z-score,[11],1.14
same,composite z-score,[12],-0.275
same,composite z-score,[13],-0.556
same,z-score,[14],-0.0644 (inactive)
same,composite z-score,[15],1.06
same,composite z-score,[16],1.28
same,composite z-score,[17],0.42
same,composite z-score,[18],0.857
same,composite z-score,[19],0.782
same,composite z-score,[20],-0.314
CO[C@H]1COC(=O)[C@@H](Cc2ccccc2)NC(=O)[C@@H](C)COC(=O)CCC[C@@H]1C,composite z-score,[1],0.231
same,z-score,[2],-0.875 (inactive)
same,z-score,[3],-0.301 (inactive)
same,z-score,[4],-0.784 (inactive)
same,composite z-score,[5],-0.502
same,z-score,[6],0.17 (inactive)
same,composite z-score,[7],-0.185
same,composite z-score,[8],0.304
same,composite z-score,[9],-0.0051
same,composite z-score,[10],-0.0152
same,composite z-score,[11],-0.0517
same,composite z-score,[12],-0.242
same,composite z-score,[13],-0.539
same,z-score,[14],-0.498 (inactive)
same,composite z-score,[15],0.517
same,composite z-score,[16],-0.431
same,composite z-score,[17],0.304
same,composite z-score,[18],0.379
same,composite z-score,[19],0.601
same,composite z-score,[20],0.296
COC(=O)C1=C(C)N(Cc2ccccc2)[C@]23O[C@](C(=O)OC)(C(=O)N2[C@@H]1c1ccccc1)C(C(=O)OC)=C3C(=O)OC,composite z-score,[1],1.36
same,z-score,[2],-1.68 (inactive)
same,z-score,[3],-2.66 (inactive)
same,z-score,[4],-1.85 (inactive)
same,composite z-score,[5],1.31
same,z-score,[6],0.521 (inactive)
same,composite z-score,[7],-0.0228
same,composite z-score,[8],0.551
same,composite z-score,[9],1.12
same,composite z-score,[10],0.0478
same,composite z-score,[11],1.16
same,composite z-score,[12],-0.389
same,composite z-score,[13],-0.562
same,z-score,[14],-2.35 (inactive)
same,composite z-score,[15],1.24
same,composite z-score,[16],1.06
same,composite z-score,[17],0.7
same,composite z-score,[18],0.84
same,composite z-score,[19],0.757
same,composite z-score,[20],0.226
